# Assay results published in publication PMC7862700, “An all-to-all approach to the identification of sequence-specific readers for epigenetic DNA modifications on cytosine”.
# Tests used:
# Test in all cases: DAPPL (digital affinity profiling via proximity ligation, sequencing); 10 mM Tris-HCl pH 7.5, 50 mM NaCl, 1 mM DTT, 4% glycerol, room temperature, 30 min; GST-TFs on glutathione beads, 16-mer random dsDNA library, 0.1% formaldehyde crosslink after washing; high values mean tight binding
# FEV = molecular target: T1, FEV (Homo sapiens, UniProt Q99581 1-238); details: protein: recombinant; tags: N-terminal GST; dsDNA, one strand shown
# T1 sequence: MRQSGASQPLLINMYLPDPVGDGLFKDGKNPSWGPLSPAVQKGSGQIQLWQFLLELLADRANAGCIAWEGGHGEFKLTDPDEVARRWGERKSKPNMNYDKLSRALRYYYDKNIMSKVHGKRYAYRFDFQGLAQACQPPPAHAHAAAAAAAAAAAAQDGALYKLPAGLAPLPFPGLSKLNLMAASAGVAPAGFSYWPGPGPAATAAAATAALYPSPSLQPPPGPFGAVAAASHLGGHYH
# Method in brief: (§1)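 Beads coated with glutathione captured GST-fused human transcription factors that had been expressed in yeast, and the factors were then given DNA barcodes and pooled with a tag-only sample. The pools were incubated with 200 nmole of a random double-stranded 16-mer DNA library in Tris/NaCl/DTT/glycerol buffer for 30 min at room temperature, washed, crosslinked with 0.1% formaldehyde and proximity-ligated with BsaI/T4 ligase at 37 °C for 1 h. PCR amplification and Illumina NextSeq500 sequencing came last. Binding signal is each hexamer's read frequency for a factor divided by its frequency for the tag-only sample.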
# ETV5 = ETV5 (Homo sapiens, UniProt P41161 1-510); details: protein: recombinant; tags: N-terminal GST; dsDNA, one strand shown
# Chain of ETV5 (P41161 whole entry): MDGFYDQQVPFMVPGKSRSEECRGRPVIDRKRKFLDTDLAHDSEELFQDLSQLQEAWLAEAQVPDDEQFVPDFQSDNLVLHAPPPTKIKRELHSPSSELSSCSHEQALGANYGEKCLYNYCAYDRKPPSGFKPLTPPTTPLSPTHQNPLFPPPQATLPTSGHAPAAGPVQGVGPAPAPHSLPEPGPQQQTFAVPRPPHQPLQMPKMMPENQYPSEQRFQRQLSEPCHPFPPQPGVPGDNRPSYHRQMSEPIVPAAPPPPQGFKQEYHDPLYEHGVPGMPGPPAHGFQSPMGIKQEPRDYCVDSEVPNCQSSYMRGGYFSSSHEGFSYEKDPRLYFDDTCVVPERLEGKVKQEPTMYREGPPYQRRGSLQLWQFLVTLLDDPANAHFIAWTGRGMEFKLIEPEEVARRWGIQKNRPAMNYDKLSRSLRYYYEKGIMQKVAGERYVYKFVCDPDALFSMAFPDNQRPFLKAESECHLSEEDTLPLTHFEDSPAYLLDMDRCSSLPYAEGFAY
# Method in brief: as §1
# HSF1 = HSF1 (Homo sapiens, UniProt Q00613 1-529); details: protein: recombinant; tags: N-terminal GST; chain copies: 3; dsDNA, one strand shown
# Chain of HSF1 (Q00613 whole entry): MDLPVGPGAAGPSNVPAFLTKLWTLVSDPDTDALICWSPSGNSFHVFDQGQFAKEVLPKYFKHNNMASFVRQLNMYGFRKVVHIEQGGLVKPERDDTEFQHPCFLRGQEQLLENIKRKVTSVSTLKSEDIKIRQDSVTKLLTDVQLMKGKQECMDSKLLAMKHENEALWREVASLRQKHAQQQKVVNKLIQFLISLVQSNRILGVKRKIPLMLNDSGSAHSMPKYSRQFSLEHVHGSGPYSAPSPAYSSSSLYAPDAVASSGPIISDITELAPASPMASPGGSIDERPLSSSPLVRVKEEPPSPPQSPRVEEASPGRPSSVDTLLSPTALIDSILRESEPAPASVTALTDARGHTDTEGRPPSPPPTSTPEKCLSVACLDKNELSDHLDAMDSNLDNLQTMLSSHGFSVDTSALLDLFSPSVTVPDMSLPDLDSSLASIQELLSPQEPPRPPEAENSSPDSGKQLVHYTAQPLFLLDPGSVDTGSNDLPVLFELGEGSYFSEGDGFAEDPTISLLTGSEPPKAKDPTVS
# Method in brief: as §1
# SPIC = molecular target: T2, SPIC (Homo sapiens, UniProt Q8N5J4 1-248); details: protein: recombinant; tags: N-terminal GST; dsDNA, one strand shown
# T2 sequence: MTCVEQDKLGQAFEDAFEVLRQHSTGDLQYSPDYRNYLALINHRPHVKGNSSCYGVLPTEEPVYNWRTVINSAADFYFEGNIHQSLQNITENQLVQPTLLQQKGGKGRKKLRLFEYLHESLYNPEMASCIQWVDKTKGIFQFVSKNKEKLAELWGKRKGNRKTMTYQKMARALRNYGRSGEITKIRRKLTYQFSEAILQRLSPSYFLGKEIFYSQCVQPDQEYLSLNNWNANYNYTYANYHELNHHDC
# Method in brief: as §1
# ELF4 = ELF4 (Homo sapiens, UniProt Q99607 1-663); details: protein: recombinant; tags: N-terminal GST; dsDNA, one strand shown
# Chain of ELF4 (Q99607 whole entry): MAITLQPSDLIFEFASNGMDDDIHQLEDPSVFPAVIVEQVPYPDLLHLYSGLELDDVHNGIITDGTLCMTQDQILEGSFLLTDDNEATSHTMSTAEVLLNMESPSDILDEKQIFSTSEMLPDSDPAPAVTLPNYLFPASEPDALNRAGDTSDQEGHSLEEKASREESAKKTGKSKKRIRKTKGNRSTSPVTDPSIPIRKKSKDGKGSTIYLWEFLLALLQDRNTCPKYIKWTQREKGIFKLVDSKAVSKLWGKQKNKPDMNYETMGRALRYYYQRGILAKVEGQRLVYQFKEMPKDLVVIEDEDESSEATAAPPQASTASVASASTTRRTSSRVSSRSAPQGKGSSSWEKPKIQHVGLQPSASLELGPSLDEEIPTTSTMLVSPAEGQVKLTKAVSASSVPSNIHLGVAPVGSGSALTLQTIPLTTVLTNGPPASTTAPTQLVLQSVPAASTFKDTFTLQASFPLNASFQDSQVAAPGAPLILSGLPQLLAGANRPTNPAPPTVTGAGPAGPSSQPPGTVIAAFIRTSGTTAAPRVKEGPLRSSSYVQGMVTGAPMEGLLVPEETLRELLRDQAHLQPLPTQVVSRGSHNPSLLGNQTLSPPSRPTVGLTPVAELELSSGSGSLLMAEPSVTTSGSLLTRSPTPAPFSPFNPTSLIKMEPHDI
# Method in brief: as §1
# ELK4 = molecular target: T3, ELK4 (Homo sapiens, UniProt P28324-2 1-405); details: protein: recombinant; tags: N-terminal GST; dsDNA, one strand shown
# T3 sequence: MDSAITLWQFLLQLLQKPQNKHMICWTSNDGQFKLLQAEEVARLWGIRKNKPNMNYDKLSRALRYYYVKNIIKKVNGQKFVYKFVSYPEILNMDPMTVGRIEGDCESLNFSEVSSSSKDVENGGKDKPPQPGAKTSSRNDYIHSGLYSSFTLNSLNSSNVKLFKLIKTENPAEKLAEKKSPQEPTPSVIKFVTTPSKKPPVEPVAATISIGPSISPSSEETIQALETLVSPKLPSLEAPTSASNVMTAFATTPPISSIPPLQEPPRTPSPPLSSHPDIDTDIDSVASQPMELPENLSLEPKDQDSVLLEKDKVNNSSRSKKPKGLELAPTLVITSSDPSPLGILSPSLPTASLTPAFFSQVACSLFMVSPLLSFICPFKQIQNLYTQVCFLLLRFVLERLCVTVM
# Method in brief: as §1
# ETV2 = molecular target: T4, ETV2 (Homo sapiens, UniProt O00321 1-342); details: protein: recombinant; tags: N-terminal GST; dsDNA, one strand shown
# T4 sequence: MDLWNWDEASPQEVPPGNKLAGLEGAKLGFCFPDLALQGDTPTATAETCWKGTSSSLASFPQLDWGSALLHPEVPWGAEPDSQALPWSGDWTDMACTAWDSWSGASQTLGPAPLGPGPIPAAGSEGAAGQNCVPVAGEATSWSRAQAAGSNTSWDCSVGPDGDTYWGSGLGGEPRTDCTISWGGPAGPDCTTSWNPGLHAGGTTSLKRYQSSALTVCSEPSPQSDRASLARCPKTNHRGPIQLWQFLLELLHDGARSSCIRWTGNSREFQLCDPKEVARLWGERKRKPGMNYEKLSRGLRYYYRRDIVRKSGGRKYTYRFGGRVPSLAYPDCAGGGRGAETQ
# Method in brief: as §1
# ELF3 = molecular target: T5, ELF3 (Homo sapiens, UniProt P78545 1-371); details: protein: recombinant; tags: N-terminal GST; dsDNA, one strand shown
# T5 sequence: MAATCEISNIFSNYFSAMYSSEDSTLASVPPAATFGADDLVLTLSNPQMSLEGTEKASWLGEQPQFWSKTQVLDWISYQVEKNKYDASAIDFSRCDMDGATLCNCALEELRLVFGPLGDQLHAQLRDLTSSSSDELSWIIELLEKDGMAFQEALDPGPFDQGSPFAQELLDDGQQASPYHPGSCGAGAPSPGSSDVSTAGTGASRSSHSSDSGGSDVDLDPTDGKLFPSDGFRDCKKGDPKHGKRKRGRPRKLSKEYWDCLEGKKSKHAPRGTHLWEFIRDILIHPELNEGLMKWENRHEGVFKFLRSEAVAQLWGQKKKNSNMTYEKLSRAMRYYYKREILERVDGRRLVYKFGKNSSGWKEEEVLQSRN
# Method in brief: as §1
# CRX = CRX (Homo sapiens, UniProt O43186 1-299); details: protein: recombinant; tags: N-terminal GST; dsDNA, one strand shown
# Chain of CRX (O43186 whole entry): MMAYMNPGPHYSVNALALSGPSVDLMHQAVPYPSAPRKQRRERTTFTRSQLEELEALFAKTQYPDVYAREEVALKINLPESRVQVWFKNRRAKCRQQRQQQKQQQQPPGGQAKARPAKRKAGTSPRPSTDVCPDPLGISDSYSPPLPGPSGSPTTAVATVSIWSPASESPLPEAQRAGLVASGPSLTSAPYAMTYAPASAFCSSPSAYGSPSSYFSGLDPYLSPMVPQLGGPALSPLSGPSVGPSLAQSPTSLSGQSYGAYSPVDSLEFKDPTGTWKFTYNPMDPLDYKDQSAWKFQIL
# Method in brief: as §1
# ETV1 = ETV1 (Homo sapiens, UniProt P50549 1-477); details: protein: recombinant; tags: N-terminal GST; dsDNA, one strand shown
# Chain of ETV1 (P50549 whole entry): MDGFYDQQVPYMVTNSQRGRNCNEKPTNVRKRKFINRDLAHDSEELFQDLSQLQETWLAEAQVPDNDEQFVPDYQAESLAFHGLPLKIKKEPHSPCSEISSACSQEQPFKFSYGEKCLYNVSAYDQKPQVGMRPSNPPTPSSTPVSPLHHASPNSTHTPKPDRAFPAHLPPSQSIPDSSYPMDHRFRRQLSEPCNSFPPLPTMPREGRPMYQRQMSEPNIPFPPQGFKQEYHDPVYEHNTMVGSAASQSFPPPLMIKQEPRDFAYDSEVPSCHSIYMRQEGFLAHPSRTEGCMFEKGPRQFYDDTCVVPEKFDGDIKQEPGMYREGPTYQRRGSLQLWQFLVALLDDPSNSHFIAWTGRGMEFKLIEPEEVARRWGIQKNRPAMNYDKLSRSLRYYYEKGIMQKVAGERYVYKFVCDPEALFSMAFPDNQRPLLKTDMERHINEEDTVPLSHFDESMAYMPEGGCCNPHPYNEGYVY
# Method in brief: as §1
# ERF = molecular target: T6, ERF (Homo sapiens, UniProt P50548 1-548); details: protein: recombinant; tags: N-terminal GST; dsDNA, one strand shown
# T6 sequence: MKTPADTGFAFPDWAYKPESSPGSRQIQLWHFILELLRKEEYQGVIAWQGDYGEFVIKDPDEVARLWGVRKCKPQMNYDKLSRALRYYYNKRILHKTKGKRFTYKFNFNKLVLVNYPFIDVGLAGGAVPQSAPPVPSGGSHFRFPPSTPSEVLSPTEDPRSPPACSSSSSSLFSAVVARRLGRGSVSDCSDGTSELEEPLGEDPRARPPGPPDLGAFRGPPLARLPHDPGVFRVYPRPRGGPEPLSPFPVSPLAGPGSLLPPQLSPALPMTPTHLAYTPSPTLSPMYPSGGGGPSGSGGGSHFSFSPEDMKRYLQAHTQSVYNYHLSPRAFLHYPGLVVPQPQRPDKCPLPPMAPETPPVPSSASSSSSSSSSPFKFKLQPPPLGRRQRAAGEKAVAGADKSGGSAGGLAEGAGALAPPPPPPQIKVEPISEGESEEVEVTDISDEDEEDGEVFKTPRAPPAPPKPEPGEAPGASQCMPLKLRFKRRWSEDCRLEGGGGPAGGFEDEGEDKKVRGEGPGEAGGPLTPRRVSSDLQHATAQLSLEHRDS
# Method in brief: as §1
# ETV3L = molecular target: T7, ETV3L (Homo sapiens, UniProt Q6ZN32 1-361); details: protein: recombinant; tags: N-terminal GST; dsDNA, one strand shown
# T7 sequence: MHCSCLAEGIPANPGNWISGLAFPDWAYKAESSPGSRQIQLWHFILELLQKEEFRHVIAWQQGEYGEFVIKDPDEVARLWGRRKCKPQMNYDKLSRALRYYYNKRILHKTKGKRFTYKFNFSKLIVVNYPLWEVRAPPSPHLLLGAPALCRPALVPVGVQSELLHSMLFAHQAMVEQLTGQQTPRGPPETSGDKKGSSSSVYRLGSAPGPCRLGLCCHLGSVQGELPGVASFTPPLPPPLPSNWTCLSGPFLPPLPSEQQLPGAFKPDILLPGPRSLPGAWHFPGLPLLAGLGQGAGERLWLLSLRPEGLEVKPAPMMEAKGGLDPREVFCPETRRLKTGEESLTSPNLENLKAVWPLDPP
# Method in brief: as §1
# ETS2 = molecular target: T8, ETS2 (Homo sapiens, UniProt P15036 1-469); details: protein: recombinant; tags: N-terminal GST; dsDNA, one strand shown
# T8 sequence: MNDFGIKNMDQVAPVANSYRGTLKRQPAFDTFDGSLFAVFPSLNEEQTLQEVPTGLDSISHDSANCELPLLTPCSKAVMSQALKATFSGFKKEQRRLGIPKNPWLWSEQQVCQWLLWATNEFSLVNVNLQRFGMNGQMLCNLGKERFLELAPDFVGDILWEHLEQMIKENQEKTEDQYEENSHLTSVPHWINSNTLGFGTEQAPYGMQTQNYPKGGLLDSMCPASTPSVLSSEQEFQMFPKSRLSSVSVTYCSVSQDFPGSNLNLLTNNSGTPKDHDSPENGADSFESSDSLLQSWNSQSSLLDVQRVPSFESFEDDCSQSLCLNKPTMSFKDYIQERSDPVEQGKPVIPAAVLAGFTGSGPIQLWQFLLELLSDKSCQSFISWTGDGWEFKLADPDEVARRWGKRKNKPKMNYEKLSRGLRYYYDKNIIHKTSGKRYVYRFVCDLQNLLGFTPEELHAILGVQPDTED
# Method in brief: as §1
# SPDEF = molecular target: T9, SPDEF (Homo sapiens, UniProt O95238 1-335); details: protein: recombinant; tags: N-terminal GST; dsDNA, one strand shown
# T9 sequence: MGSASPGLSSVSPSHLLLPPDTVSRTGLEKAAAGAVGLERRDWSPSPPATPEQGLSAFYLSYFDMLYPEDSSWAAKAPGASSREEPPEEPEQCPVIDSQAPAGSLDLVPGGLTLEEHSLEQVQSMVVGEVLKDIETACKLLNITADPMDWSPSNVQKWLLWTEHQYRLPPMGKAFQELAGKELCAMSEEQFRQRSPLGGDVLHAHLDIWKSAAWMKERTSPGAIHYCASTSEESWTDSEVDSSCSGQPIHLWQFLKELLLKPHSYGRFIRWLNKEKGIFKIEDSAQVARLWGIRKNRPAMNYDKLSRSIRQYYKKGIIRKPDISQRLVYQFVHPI
# Method in brief: as §1
# ETV7 = molecular target: T10, ETV7 (Homo sapiens, UniProt Q9Y603 1-341); details: protein: recombinant; tags: N-terminal GST; dsDNA, one strand shown
# T10 sequence: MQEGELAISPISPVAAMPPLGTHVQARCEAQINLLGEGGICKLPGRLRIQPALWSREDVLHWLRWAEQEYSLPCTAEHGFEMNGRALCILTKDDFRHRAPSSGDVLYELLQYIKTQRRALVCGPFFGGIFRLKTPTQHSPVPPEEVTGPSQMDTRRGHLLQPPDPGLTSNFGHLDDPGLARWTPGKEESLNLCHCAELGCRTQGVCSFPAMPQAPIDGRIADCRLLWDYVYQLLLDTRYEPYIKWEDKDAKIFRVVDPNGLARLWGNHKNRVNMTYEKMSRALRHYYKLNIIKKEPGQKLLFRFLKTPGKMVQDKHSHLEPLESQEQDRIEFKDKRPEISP
# Method in brief: as §1
# ELF5 = molecular target: T11, ELF5 (Homo sapiens, UniProt Q9UKW6-2 1-255); details: protein: recombinant; tags: N-terminal GST; dsDNA, one strand shown
# T11 sequence: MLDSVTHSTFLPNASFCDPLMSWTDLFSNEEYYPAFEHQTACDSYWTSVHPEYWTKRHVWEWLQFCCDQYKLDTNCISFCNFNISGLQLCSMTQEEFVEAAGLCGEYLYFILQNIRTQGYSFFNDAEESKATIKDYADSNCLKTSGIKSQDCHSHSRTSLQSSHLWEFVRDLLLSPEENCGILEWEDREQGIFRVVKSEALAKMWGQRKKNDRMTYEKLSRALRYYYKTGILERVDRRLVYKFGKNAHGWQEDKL
# Method in brief: as §1
# ETV3 = molecular target: T12, ETV3 (Homo sapiens, UniProt P41162-2 1-143); details: protein: recombinant; tags: N-terminal GST; dsDNA, one strand shown
# T12 sequence: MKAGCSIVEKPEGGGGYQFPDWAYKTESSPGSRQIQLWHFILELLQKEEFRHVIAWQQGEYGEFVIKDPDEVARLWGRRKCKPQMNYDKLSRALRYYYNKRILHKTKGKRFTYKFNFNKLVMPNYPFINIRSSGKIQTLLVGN
# Method in brief: as §1
# ETV6 = ETV6 (Homo sapiens, UniProt P41212 1-452); details: protein: recombinant; tags: N-terminal GST; dsDNA, one strand shown
# Chain of ETV6 (P41212 whole entry): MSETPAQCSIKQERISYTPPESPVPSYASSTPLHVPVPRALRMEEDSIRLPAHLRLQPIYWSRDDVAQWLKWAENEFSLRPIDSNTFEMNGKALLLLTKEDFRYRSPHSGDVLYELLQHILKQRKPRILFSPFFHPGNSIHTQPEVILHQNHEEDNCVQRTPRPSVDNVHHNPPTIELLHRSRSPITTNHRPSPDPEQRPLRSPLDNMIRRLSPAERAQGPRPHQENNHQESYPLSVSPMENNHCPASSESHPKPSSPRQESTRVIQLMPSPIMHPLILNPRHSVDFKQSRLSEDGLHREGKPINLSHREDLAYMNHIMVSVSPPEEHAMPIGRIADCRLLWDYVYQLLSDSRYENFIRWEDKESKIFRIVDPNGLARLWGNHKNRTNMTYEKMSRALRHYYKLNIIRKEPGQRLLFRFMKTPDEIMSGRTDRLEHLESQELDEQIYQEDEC
# Method in brief: as §1
sequence,measurement,setting,value
TCCCTG,binding signal,FEV,"1.28 fold enrichment (6-mer frequency, TF over GST control)"
same,binding signal,ETV5,"1.35 fold enrichment (6-mer frequency, TF over GST control)"
same,binding signal,HSF1,"1.24 fold enrichment (6-mer frequency, TF over GST control)"
same,binding signal,SPIC,"1.38 fold enrichment (6-mer frequency, TF over GST control)"
same,binding signal,ELF4,"1.31 fold enrichment (6-mer frequency, TF over GST control)"
same,binding signal,ELK4,"1.19 fold enrichment (6-mer frequency, TF over GST control)"
same,binding signal,ETV2,"1.38 fold enrichment (6-mer frequency, TF over GST control)"
same,binding signal,ELF3,"1.2 fold enrichment (6-mer frequency, TF over GST control)"
same,binding signal,CRX,"1.3 fold enrichment (6-mer frequency, TF over GST control)"
same,binding signal,ETV1,"1.35 fold enrichment (6-mer frequency, TF over GST control)"
same,binding signal,ERF,"1.29 fold enrichment (6-mer frequency, TF over GST control)"
same,binding signal,ETV3L,"1.28 fold enrichment (6-mer frequency, TF over GST control)"
same,binding signal,ETS2,"1.21 fold enrichment (6-mer frequency, TF over GST control)"
same,binding signal,SPDEF,"1.19 fold enrichment (6-mer frequency, TF over GST control)"
same,binding signal,ETV7,"1.23 fold enrichment (6-mer frequency, TF over GST control)"
same,binding signal,ELF5,"1.38 fold enrichment (6-mer frequency, TF over GST control)"
same,binding signal,ETV3,"1.26 fold enrichment (6-mer frequency, TF over GST control)"
same,binding signal,ETV6,"1.31 fold enrichment (6-mer frequency, TF over GST control)"
